Screening results deposited in PubChem BioAssay by The Scripps Research Institute Molecular Screening Center.
This is a sample that favours compounds with a hit; in the whole collection about 3.5% have one here.
GPR151 activ: activators of human GPR151. PathHunter beta-arrestin GPR151 cells, luminescence. AID 1508602. Q8TDV0. activation, % at 11.2 µM. 1% of 650,000 active; in the data active = activation above about 4.9%
Target sequence (Q8TDV0 whole entry, looked up): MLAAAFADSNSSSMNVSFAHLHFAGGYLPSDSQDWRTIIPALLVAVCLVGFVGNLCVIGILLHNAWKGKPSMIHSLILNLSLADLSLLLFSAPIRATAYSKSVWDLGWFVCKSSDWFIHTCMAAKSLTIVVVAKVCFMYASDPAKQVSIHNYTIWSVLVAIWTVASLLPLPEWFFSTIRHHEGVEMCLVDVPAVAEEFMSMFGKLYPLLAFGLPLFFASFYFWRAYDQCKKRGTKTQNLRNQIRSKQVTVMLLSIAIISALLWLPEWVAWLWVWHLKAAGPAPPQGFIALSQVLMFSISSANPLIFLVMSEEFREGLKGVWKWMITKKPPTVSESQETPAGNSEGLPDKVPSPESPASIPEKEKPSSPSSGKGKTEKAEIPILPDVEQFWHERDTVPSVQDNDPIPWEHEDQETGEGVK
TEAD-YAP block: TEAD-YAP interaction inhibition; 1.4% of 640,000 active; inhibition, % at 9.12 µM; AID 1259422; HEK-TIYL cells, TEAD-Gal4/YAP UAS-luciferase luminescence; in the data active = inhibition above about 32%
FBW7 act: activators of human E3 ligase FBW7; Q969H0; normalized activity (activation), % at 26.1 µM; AlphaScreen FBW7–phospho-cyclin E peptide binding, activator screen; 0.13% of 650,000 active; in the data active = normalized activity above about 1.9%;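 also: purified mutant Fbw7 with reduced substrate affinity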
MITF primary: human MITF inhibition, primary screen; O75030; inhibition, % at 2.6 µM; AlphaScreen MITF homodimerization, bead proximity signal; 0.91% of 650,000 active; in the data active = inhibition above about 50%
Hits are given with their value; - = inactive.

SMILES	GPR151 activ	TEAD-YAP block	FBW7 act	MITF primary
Cc1ccccc1C(=O)NNC(=O)COc1ccc(Cl)cc1	-	-	-	-
Nc1ccc(N2CCCCC2)cc1N1CCCCC1	-	71.9	-	-
COc1ccc(S(=O)(=O)N(Cc2ccccc2)c2ccccc2C(=O)NC2CC2)cc1	-	47	-	-
COc1ccccc1-n1c(SCC(=O)Nc2nc(C)cs2)nnc1-c1cccnc1	-	53	-	-
CCOC(=O)C(=O)Nc1nnc(C(C)C)s1	-	-	-	-
COc1ccc(N2CCN(c3ccc(S(=O)(=O)N4CCOCC4)cc3)CC2)cc1	-	-	-	-
CC(=O)CSc1ccc(-c2nc3cc(C)c(C)cc3[nH]2)cn1	-	81.4	-	-
O=c1cc2oc3cc(O)c(O)cc3c(-c3ccc4c(c3)OCO4)c-2cc1O	-	-	-	113
O=C1CCCN1CCCNc1nc(Nc2ccncc2)nc2c1ncn2-c1ccccc1	-	55	-	-
c1ccc2c(c1)nnn1c3ccccc3nc21	-	35	-	-
CCCCCCC(=O)N/N=C/c1ccccc1	-	-	-	-
O=C(CSc1cccc2cccnc12)N/N=C/c1c(O)ccc2ccccc12	-	34.3	-	-
COc1ccc(Br)cc1C(=O)O	-	-	-	-
O=C(CN1C(=O)C2C3CCC(C3)C2C1=O)Nc1ccc(-c2ccccc2)cc1 (stereo not drawn)	-	-	-	-
CCc1ccc2oc(-c3ccccc3)cc(=NCC(=O)O)c2c1	-	32	-	-
COc1ccc(/C=N/NC(=O)c2cc(-c3ccc(OC)cc3)n[nH]2)cc1	-	32.8	-	-
Fc1cncc(-c2ccnc(Nc3ccc(-c4cnn(CCN5CCOCC5)c4)cc3)n2)c1	-	-	-	-
O=C(O)c1cccc(NC(=S)N/N=C/c2cccc(O)c2)c1	-	-	-	-
COc1ccc(NC(=O)COc2ccc(C(C)C)cc2)c(OC)c1	-	-	2.1	-
Cc1ccc2nc(-c3ccc(SCC(N)=O)nc3)[nH]c2c1	-	53.1	-	-
Cc1cc(OCCCN2CCCCCC2)ccc1[N+](=O)[O-]	-	-	-	-
CC(=O)c1cccc(NC(=O)/C(=C/c2ccccc2)NC(=O)c2ccccc2)c1	-	-	-	-
Cn1cc(C(=O)N/N=C/c2c[nH]c3ccccc23)c2ccccc21	-	37	-	-
O=S(=O)(c1ccc2oc3ccccc3c2c1)N1CCCc2ccccc21	-	59.2	-	-
O=C(Cc1ccccc1)Nc1ccc(N2C(=O)c3ccc4c5c(ccc(c35)C2=O)CC4)cc1	-	43	-	-
SMILES	GPR151 activ	TEAD-YAP block	FBW7 act	MITF primary
CN(Cc1ccccc1)C1=CC(=[N+]2CCCC2)CC(C)(C)C1	-	80	-	-
O=C(O)CC(NC(=O)C12CC3CC(CC(C3)C1)C2)c1ccc(Cl)cc1 (stereo not drawn)	-	-	-	-
COc1ccc(F)c(CN2CCC3(CCC(CNC(=O)C4CCCO4)O3)CC2)c1 (stereo not drawn)	-	-	-	-
Cc1ccc(C#CC(O)C#Cc2ccccc2)cc1 (stereo not drawn)	-	-	-	-
COc1cccc(-n2c(SC)nc3c(c2=O)C2(CCCCC2)Cc2ccccc2-3)c1	-	-	-	-
Cc1ccc(CC(=O)N2CC(=O)Nc3ccccc32)c(C)c1	-	34	-	-
O=c1c2ccccc2ncn1-c1ccc([N+](=O)[O-])cc1[N+](=O)[O-]	-	49	-	-
CCOc1ccccc1Nc1nncc(=O)[nH]1	-	-	-	-
CCn1c(O)c(N=NC(=O)c2ccc(C)nc2)c2ccccc21	-	-	-	-
COc1cc(/C=C2\SC(N3CCCC(C)C3)=NC2=O)ccc1O (stereo not drawn)	-	56	-	-
CC(=O)Nc1ccc(NC(=O)COc2ccc(C(C)C)cc2)cc1	-	-	-	-
CC(C)c1ccc(OCc2cccc(C(=O)NCCN(C)C)c2)cc1	-	85.6	-	-
COc1ccccc1-c1cc(C(=O)Nc2cc(C)nn2-c2ccccc2)no1	-	34	-	-
COc1ccc(-c2n[nH]c(=S)n2-c2cc(OC)ccc2OC)cc1	-	-	-	-
COc1cccc(/C=N/NC(=O)Cn2c3ccccc3c(=O)c3ccccc32)c1O	-	50	-	-
Cc1cc(C)c2nc(SCC(=O)Nc3sccc3C(N)=O)cc(C)c2c1	-	45	-	-
CC1CCN(c2cc(NCCO)c3c4c(onc24)-c2ccccc2C3=O)CC1	-	-	-	-
COc1cc(-c2cnc3c(NC4CCC(O)CC4)nccn23)cc(OC)c1OC (stereo not drawn)	-	-	-	-
FC(F)(F)c1cccc(-c2cc(NCCCn3ccnc3)nc(-c3ccccn3)n2)c1	-	-	-	-
COc1cc(NC(=O)c2sc3ncnc(N4CCN(c5ccccc5F)CC4)c3c2C)cc(OC)c1OC	-	32	-	-
